TDP-43 tox inh: TDP-43 toxicity inhibition in yeast | AID 1347073 | yeast TDP-43 toxicity rescue, BacTiter-Glo growth, 24 h | hit rate 0.45% among 45,000 | Potency, µM (series often up to 46.1 µM), usual class: activators; active means well fitted activation curve with a large enough effect; further: 0% is about no effect; nearly all actives have a fitted effect of over 55% in size
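TDP-43-expressing yeast, pregrown in raffinose, seeded at OD600 0.02 in galactose medium with compound for 24 hr at 30 deg C. Growth read by BacTiter-Glo luminescence, so rescue of toxicity appears as activation.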
Numbers without * were called inactive. Many of the other results were omitted from the sample, so hits are more common in it than they were. Potency means the concentration at half of the fitted maximal effect.

COc1ccc(C2CC(c3cccs3)=NN2C(=O)c2ccc(Br)o2)cc1 (configuration not stated) was read as TDP-43 tox inh inactive.
`COc1ccccc1CC(=O)Nc1nc(-c2ccc(F)c(F)c2)cs1` gave TDP-43 tox inh 12.6µM*.
COc1ccccc1N1CCN(C(=O)c2ccc3[nH]c4c(c3c2)CCCC4)CC1 was read as TDP-43 tox inh 17.8µM*.
Screening O=C(Cc1cccc(F)c1)Nc1ccc2c(c1)CCC2 returned TDP-43 tox inh inactive.
For COc1ccc(CNC(=O)C2CCN(c3nnc(-n4c(C)ccc4C)s3)CC2)c(OC)c1 the results were TDP-43 tox inh inactive.
Screening O=C(c1cccs1)c1cn(CCOc2ccc(F)cc2)c2ccccc12 returned TDP-43 tox inh inactive.
`C/C(CC(=O)NCc1ccccc1Cl)=N/NC(=O)c1ccccn1` gave TDP-43 tox inh inactive.
Screening CC(C)CC(=O)NC(=S)NNC(=O)c1ccc([N+](=O)[O-])cc1 returned TDP-43 tox inh 11.2µM*.
CCOc1ccc(NC(=O)Cn2c(=O)n(CC(=O)NCCc3ccccc3)c(=O)c3sccc32)cc1 was read as TDP-43 tox inh inactive.
For O=C(c1c[nH]c(C(=O)N2CCN(c3ccccc3F)CC2)c1)c1cccc(Cl)c1Cl the results were TDP-43 tox inh 20µM*.
For O=C(C1CCCN(S(=O)(=O)c2ccc(Cl)cc2)C1)N1CCCC1 (configuration not stated) the results were TDP-43 tox inh inactive.
`Cc1ccc(C)c(CN2C(=O)c3ccccc3S(=O)(=O)c3ccc(C(=O)N4CCOCC4)cc32)c1` gave TDP-43 tox inh inactive.
`C/C(=C\C(=S)Nc1ccccc1)Nc1ccc2ccccc2c1` gave TDP-43 tox inh 14.1µM*.
COc1ccc(Br)c2c1-c1nc(NC(=O)c3cccc(C)c3)sc1C2 was read as TDP-43 tox inh inactive.
`Clc1ccc(-c2cnc3ccccc3n2)cc1` gave TDP-43 tox inh inactive.
Cc1ccc(CN2C(=O)C(O)(CC(=O)c3ccc(C)cc3)c3ccccc32)cc1 (configuration not stated) was read as TDP-43 tox inh inactive.
For Cc1cccc(N2CCN(C(=O)c3ccc4[nH]c(C)c(C)c4c3)CC2)c1C the results were TDP-43 tox inh inactive.
`CN(C)c1oc(/C=C/c2ccc(F)cc2)nc1C#N` gave TDP-43 tox inh inactive.
For Cc1cccc(N2CCN(C(=O)/C=C/c3cccs3)CC2)c1C the results were TDP-43 tox inh 14.1µM*.
Screening CC1CCN(C(=O)CSc2nnc(-c3cccnc3)o2)CC1 returned TDP-43 tox inh inactive.
For O=C(Nc1nc2ccc3ccccc3c2s1)c1ccc(N2CCCCC2)c([N+](=O)[O-])c1 the results were TDP-43 tox inh inactive.
For COc1ccc(-c2nc(CNS(=O)(=O)c3cccc(F)c3)cs2)cc1 the results were TDP-43 tox inh 15.8µM*.
CCCSc1ncc(Cl)c(C(=O)N2CCN(c3ccc(OC)cc3)CC2)n1 was read as TDP-43 tox inh inactive.
`CCCc1cc(NCc2ccccn2)n2nc(C)c(-c3ccccc3)c2n1` gave TDP-43 tox inh inactive.
COCCNC(=S)N/N=C(\C)c1ccc(OC)cc1 was read as TDP-43 tox inh inactive.
For CC1=C(C(=O)Nc2cc(C)cc(C)c2)C2(CCCCC2)OC1=O the results were TDP-43 tox inh inactive.
For O=C(Cn1cc(C(F)(F)F)ccc1=O)N1CCCc2ccccc21 the results were TDP-43 tox inh inactive.
Screening CCOC(=O)C1CCN(C(=O)/C=C/c2cccs2)CC1 returned TDP-43 tox inh inactive.
`COc1ccc(C(=O)c2cc([N+](=O)[O-])ccc2N2CCCC2)cc1` gave TDP-43 tox inh inactive.
Screening COc1ccccc1-c1nc2cc3ccccc3cc2nc1-c1ccccc1OC returned TDP-43 tox inh inactive.
CN1CCN(c2ccc([N+](=O)[O-])cc2C(=O)c2ccccc2)CC1 was read as TDP-43 tox inh inactive.
Screening CC(=O)Nc1ccc(Nc2nc3ccc(Cl)cc3n3cnnc23)cc1 returned TDP-43 tox inh inactive.
CCC(C(=O)NCCCN(CC)CC)n1ncn2c(cc3occc32)c1=O (configuration not stated) was read as TDP-43 tox inh inactive.
Screening COc1cc2[nH]c3c(=O)n(N)c(=O)[nH]c3c2cc1OC returned TDP-43 tox inh inactive.
`CSc1ccccc1C(=O)Nc1ccc2c(c1)CCC2` gave TDP-43 tox inh inactive.
Screening Cc1ccccc1-c1cnn(-c2cccc([N+](=O)[O-])c2)c1N returned TDP-43 tox inh 12.6µM*.
Screening CNC(CC(=O)c1ccc([N+](=O)[O-])cc1)C(Cl)(Cl)Cl (configuration not stated) returned TDP-43 tox inh inactive.

High-throughput results: PubChem BioAssay, National Center for Advancing Translational Sciences (NCATS)
